A short description of assay [1]: antimalarial activity against Dd2 strain (AID 2302;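 active means growth inhibition above 50% at the single 2 µM test dose, taken to imply half-maximal potency below 2 µM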;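 further: 0% = DMSO untreated growth and 100% = chloroquine plus artemisinin killed control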). To be noted: P. falciparum Dd2 in RBCs, LDH growth readout, 72 h; at 2 µM; active compounds read high.
A short description of assay [2]: human hepatoma cell viability loss – ATP luminescence, cytotoxicity control for P. falciparum antimalarial project, primary screen (AID 2303;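 active means inhibition above 50%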;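 further: 0% = DMSO wells and 100% = digitonin-killed cells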). The conditions noted are these: HepG2 viability, 24-48 h, at 10 µM, active compounds read high.
For assay [3], the target named is L-lactate dehydrogenase (Plasmodium falciparum (isolate CDC / Honduras)) (UniProt Q27743). Briefly: PfLDH activity inhibition – cell lysate, 3D7 strain, counter-screen for P. falciparum growth inhibition project (AID 2304).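 Further: 0% = vehicle and 100% = reference inhibitor.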 To be noted: P. falciparum 3D7 crude extract, LDH APAD/NBT absorbance; at 2 µM; active compounds read high. (The purpose of a counterscreen is to sort out artefacts and off-target activity.)

The nature of assay [4]: inhibition of 3D7 malaria parasite growth – strain 3D7 (AID 2306).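 Further: 0% = DMSO wells and 100% = chloroquine plus artemisinin control wells.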 To be noted: P. falciparum 3D7 erythrocytic growth, LDH absorbance, 72 h; at 2 µM; active compounds read high.
Assay [5] has as its target Calcium-dependent protein kinase 1 (Plasmodium falciparum (isolate 3D7)) (UniProt P62344). Put plainly: PfCDPK1 kinase inhibitors, biochemical, TCAMS library (AID 1159585; cut-off not given, nearly all actives have IC50 up to about 0.98 µM;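 further: inhibitors leave more ATP so luminescence rises with inhibition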). The conditions noted are these: recombinant PfCDPK1, Kinase-Glo ATP depletion luminescence. Background: Kinase-Glo reads ATP consumption through a luciferase reaction.
Assay [6] addresses Plasmodium falciparum protein kinase 6 (PK6, PF3D7_1337100) (UniProt Q8IDW1). Put plainly: PfPK6 kinase inhibitors, biochemical, TCAMS library (AID 1159586). To be noted: recombinant PfPK6, Kinase-Glo ATP depletion luminescence.
The target of assay [7] is Protein kinase 7 (PK7), Plasmodium falciparum 3D7 (PF3D7_0213400) (UniProt Q7YTF7). Put plainly: inhibition of Plasmodium PK7 catalytic activity – biochemical, TCAMS antimalarial set, Kinase-Glo luminescence (AID 1159587). The conditions noted are these: recombinant PfPK7, Kinase-Glo ATP depletion luminescence.
In assay [8] the target is Calcium-dependent protein kinase 4 (Plasmodium falciparum (isolate 3D7)) (UniProt Q8IBS5). Briefly: PfCDPK4 kinase inhibitors, biochemical, TCAMS library (AID 1159588; cut-off not given, nearly all actives have IC50 up to about 0.91 µM). The conditions noted are these: recombinant PfCDPK4, Kinase-Glo ATP depletion luminescence.

Among the data in PubChem BioAssay are growth inhibition, inhibition and outcome values, retold here.

Values without a mark were called inactive. For some assays here: Entries with a potency or affinity are not part of this list. The source made the active and inactive calls. Unless noted, how the calls were made is not given here.

Sequence of L-lactate dehydrogenase (Plasmodium falciparum (isolate CDC / Honduras)) (Q27743 whole entry, looked up): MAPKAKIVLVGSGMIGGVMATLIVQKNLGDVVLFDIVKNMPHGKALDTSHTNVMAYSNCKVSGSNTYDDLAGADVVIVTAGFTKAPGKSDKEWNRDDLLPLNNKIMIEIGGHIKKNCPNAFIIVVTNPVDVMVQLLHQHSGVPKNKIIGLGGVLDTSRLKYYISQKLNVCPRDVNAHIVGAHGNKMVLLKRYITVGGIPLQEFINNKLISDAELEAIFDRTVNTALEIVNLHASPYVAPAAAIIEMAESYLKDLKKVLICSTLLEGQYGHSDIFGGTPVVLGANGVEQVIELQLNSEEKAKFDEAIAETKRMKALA
Sequence of Protein kinase 7 (PK7), Plasmodium falciparum 3D7 (PF3D7_0213400) (Q7YTF7 1-343): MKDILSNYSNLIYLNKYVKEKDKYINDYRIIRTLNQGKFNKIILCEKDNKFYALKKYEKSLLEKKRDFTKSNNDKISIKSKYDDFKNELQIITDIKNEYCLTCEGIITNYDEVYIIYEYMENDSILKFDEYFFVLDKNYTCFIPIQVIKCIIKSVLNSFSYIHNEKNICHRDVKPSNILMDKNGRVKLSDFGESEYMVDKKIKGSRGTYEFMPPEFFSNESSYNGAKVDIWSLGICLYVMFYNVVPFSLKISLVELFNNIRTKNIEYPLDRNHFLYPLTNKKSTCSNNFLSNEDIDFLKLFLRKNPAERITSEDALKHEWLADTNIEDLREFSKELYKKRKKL
Sequence of Plasmodium falciparum protein kinase 6 (PK6, PF3D7_1337100) (Q8IDW1 1-305): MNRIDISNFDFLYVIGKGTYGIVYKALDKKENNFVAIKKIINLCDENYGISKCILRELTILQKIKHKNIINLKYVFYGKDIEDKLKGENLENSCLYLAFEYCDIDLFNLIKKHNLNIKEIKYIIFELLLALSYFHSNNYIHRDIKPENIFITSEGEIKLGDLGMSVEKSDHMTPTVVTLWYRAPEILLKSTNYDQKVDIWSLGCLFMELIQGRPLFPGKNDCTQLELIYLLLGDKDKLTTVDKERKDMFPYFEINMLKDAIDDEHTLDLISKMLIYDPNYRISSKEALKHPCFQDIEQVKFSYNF
Sequence of Calcium-dependent protein kinase 1 (Plasmodium falciparum (isolate 3D7)) (P62344 whole entry, looked up): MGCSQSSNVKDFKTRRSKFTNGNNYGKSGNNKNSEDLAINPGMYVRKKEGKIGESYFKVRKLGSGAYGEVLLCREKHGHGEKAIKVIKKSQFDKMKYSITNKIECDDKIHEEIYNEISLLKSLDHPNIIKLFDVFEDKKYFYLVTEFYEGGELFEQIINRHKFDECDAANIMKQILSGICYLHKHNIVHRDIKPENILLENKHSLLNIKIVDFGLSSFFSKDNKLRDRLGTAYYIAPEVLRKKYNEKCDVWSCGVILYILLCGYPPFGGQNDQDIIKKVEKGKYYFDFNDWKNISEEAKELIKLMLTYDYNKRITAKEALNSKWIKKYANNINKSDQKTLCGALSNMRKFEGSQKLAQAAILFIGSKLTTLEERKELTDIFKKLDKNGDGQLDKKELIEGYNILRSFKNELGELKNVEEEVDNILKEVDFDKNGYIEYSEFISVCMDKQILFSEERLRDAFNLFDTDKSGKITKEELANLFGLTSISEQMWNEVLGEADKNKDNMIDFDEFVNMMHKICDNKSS
Sequence of Calcium-dependent protein kinase 4 (Plasmodium falciparum (isolate 3D7)) (Q8IBS5 whole entry, looked up): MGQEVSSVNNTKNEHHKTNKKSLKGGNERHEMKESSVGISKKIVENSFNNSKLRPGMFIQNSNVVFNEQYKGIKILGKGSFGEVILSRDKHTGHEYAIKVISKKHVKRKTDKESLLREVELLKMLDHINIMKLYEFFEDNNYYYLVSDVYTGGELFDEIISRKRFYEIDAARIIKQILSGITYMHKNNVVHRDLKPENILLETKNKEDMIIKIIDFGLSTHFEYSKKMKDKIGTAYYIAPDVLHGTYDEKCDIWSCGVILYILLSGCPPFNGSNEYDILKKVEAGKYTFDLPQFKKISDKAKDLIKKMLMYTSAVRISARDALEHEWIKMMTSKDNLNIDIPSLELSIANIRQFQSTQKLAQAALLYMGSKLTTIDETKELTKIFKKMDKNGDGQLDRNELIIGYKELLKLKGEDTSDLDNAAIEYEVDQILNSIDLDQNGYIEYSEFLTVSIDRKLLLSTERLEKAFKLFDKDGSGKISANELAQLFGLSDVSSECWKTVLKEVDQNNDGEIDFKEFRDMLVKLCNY

With `CCc1ccc(C2CCN(CCCCNC(=O)c3ccc(NC(=O)c4ccc(Cl)cc4)cc3)CC2)c(OCCO)c1`, the results for the growth inhibition in assay [1] and in assay [4] were 100% (active) and 98% (active), respectively. Moreover, the inhibition in assay [2] is 94% (active); in assay [3] it was -3%. In addition, the outcome in assay [5], in assay [6], in assay [7] and in assay [8] was inactive.

In the case of `COc1ccc(-c2cccc(CNCc3ccc(F)cc3)c2)cc1S(=O)(=O)NCCN1CCCC1`, the growth inhibition in assay [1] was 16%; in assay [4], 101% (active). Also, the inhibition in assay [2] is 20%; in assay [3], 4%. For the same molecule, the result in assay [5], in assay [6], in assay [7] and in assay [8] was inactive.

For `CNC(=O)NC1=NC(C)(C)N(OCCCOc2cc(Cl)c(Cl)cc2Cl)C(N)=N1`, the growth inhibition was 2% in assay [1] and 97% (active) in assay [4]. In addition, the inhibition in assay [2] was 7%; in assay [3], -3%. Further, the result in assay [5], in assay [6], in assay [7] and in assay [8] was inactive.

`CC(=O)Nc1cccc(NC(=O)CSc2ccc(-c3nc4ccccc4[nH]3)cn2)c1`: the growth inhibition in assay [1] was 73% (active); in assay [4], 97% (active). Moreover, the figures for the inhibition in assay [2] and in assay [3] were 22% and -4%, respectively. For the same molecule, the outcome in assay [5], in assay [6], in assay [7] and in assay [8] was inactive.

On to `CC1CCN(CCCNc2ccc(C(=O)Nc3ccc(C(F)(F)F)cc3)cc2[N+](=O)[O-])CC1`, for which the growth inhibition in assay [1] was 100% (active); in assay [4] it was 101% (active). Besides, the inhibition in assay [2] is 62% (active); in assay [3] it was -3%. For the same molecule, the result in assay [5], in assay [6], in assay [7] and in assay [8] was inactive.

As to `CC(C)[C@H](NC(=O)c1ccc(O)c(-c2ccc(Cl)c(Cl)c2)c1)C(=O)NC1CCCCCC1`, the growth inhibition in assay [1] and in assay [4] was 99% (active) in each case. The inhibition was -4% in assay [2] and -2% in assay [3]. Moreover, the outcome in assay [5], in assay [6], in assay [7] and in assay [8] was inactive.

Take `Cc1ccc2nc(C)cc(NN=Cc3ccccc3Cl)c2c1`: the growth inhibition is 62% (active) in assay [1] and 100% (active) in assay [4]. Further, the inhibition in assay [2] is 6%; in assay [3], -2%. Besides, the result in assay [5], in assay [6], in assay [7] and in assay [8] was inactive.

As for `Cc1cc(CN2CCC(Nc3ncc(-c4ccsc4)c4nc(C(F)(F)F)ccc34)CC2)no1`, the growth inhibition is 67% (active) in assay [1] and 81% (active) in assay [4]. The inhibition in assay [2] was 8%; in assay [3], -3%. The result in assay [5], in assay [6], in assay [7] and in assay [8] was inactive.

Turning to `O=C(Nc1cccc(CN2CCCN(Cc3ccc(O)cc3)CC2)c1)c1cccc(F)c1`, the growth inhibition in assay [1] is 4%; in assay [4] it was 92% (active). The figures for the inhibition in assay [2] and in assay [3] were 22% and -2%, respectively. For the same molecule, the result in assay [5], in assay [6], in assay [7] and in assay [8] was inactive.

For `Nc1cccc(-c2ccc3ccnc(N)c3c2)c1`, the growth inhibition in assay [1] is 66% (active); in assay [4] it was 91% (active). For the same molecule, the inhibition in assay [2] was 30%; in assay [3] it was -7%. In addition, the result in assay [5], in assay [6], in assay [7] and in assay [8] was inactive.

`Cc1ccc2c(=O)cc(CCc3cccc(F)c3F)n(CC(=O)N(Cc3ccc(-c4ccc(C(F)(F)F)cc4)cc3)C3CCN(C)CC3)c2n1`: the values for the growth inhibition in assay [1] and in assay [4] were 76% (active) and 86% (active), respectively. For the same molecule, the values for the inhibition in assay [2] and in assay [3] were 49% and 0%, respectively. Also, the result in assay [5], in assay [6], in assay [7] and in assay [8] was inactive.

As to `CCCCCC(C)C(C)c1cc(O)c2c(c1)OC(C)(C)CC2(O)c1ccccn1` (configuration not stated), the growth inhibition was 3% in assay [1] and 98% (active) in assay [4]. The inhibition in assay [2] was -2%; in assay [3], -5%. Also, the outcome in assay [5], in assay [6], in assay [7] and in assay [8] was inactive.

As to `COc1ccc2ncc(C#N)c(CCN3CCC(NCc4ccc5c(n4)NC(=O)CS5)CC3)c2n1`, the results for the growth inhibition in assay [1] and in assay [4] were 17% and 89% (active), respectively. In addition, the inhibition in assay [2] was 9%; in assay [3], -1%. The outcome in assay [5], in assay [6], in assay [7] and in assay [8] was inactive.

On to `Cc1cccc2[nH]c(-c3ccc(-c4ccc(CN5CCCCC5)cc4)s3)nc12`, for which the growth inhibition is 87% (active) in assay [1] and 99% (active) in assay [4]. Moreover, the inhibition in assay [2] was 16%; in assay [3], -2%. Also, the result in assay [5], in assay [6], in assay [7] and in assay [8] was inactive.

Take `COc1ccccc1CCNc1nc(C)cc(N[C@@H](CC(C)C)C(=O)NCc2cccs2)n1`: the growth inhibition in assay [1] is 31%; in assay [4] it was 96% (active). In addition, the inhibition is 20% in assay [2] and 0% in assay [3]. The result in assay [5], in assay [6], in assay [7] and in assay [8] was inactive.

As to `Nc1ccc(-c2nc3ccc(Oc4ccc5nc(-c6ccc(N)cc6)[nH]c5c4)cc3[nH]2)cc1`, the growth inhibition is 99% (active) in assay [1] and 100% (active) in assay [4]. The inhibition was 18% in assay [2] and 7% in assay [3]. Moreover, the result in assay [5], in assay [6], in assay [7] and in assay [8] was inactive.

Consider `Cc1cccc2[nH]c(-c3cccc(-c4ccc(NC(=O)C(C)C(=O)NC(C)C)cc4)c3)nc12` (configuration not stated), for which the growth inhibition in assay [1] is 26%; in assay [4], 85% (active). Besides, the inhibition in assay [2] is 13%; in assay [3], -3%. In addition, the outcome in assay [5], in assay [6], in assay [7] and in assay [8] was inactive.

In the case of `O=C(Nc1ccc(-c2nc3ccccc3[nH]2)cc1)c1ccc(Cl)s1`, the growth inhibition in assay [1] is 34%; in assay [4], 99% (active). Besides, the inhibition in assay [2] was 16%; in assay [3], 4%. Further, the outcome in assay [5], in assay [6], in assay [7] and in assay [8] was inactive.

Regarding `Cc1nnc2c(NC(=O)NC3CCCC3)cc3cc(-c4ccc(CN(C)C)cc4)ccc3n12`, the growth inhibition in assay [1] is 37%; in assay [4], 100% (active). The values for the inhibition in assay [2] and in assay [3] were 100% (active) and -2%, respectively. The outcome in assay [5], in assay [6], in assay [7] and in assay [8] was inactive.

In general, inhibition refers to the relative decrease from the control value, in per cent.
